hERG blockade data for 104 molecules are collected here from PubChem BioAssay AID376 (PDSP, 2006).

The campaign covered roughly 2,000 compounds. About 250 (12%) were called active. This is one part of a sample in which actives are shown more often than they occur. Cut-off read from the data, not from the text of the source: active = hERG blockade below about -20% or above about 20%; inactive = in between.

Sequence of Voltage-gated inwardly rectifying potassium channel KCNH2 (Homo sapiens) (Q12809 whole entry, looked up): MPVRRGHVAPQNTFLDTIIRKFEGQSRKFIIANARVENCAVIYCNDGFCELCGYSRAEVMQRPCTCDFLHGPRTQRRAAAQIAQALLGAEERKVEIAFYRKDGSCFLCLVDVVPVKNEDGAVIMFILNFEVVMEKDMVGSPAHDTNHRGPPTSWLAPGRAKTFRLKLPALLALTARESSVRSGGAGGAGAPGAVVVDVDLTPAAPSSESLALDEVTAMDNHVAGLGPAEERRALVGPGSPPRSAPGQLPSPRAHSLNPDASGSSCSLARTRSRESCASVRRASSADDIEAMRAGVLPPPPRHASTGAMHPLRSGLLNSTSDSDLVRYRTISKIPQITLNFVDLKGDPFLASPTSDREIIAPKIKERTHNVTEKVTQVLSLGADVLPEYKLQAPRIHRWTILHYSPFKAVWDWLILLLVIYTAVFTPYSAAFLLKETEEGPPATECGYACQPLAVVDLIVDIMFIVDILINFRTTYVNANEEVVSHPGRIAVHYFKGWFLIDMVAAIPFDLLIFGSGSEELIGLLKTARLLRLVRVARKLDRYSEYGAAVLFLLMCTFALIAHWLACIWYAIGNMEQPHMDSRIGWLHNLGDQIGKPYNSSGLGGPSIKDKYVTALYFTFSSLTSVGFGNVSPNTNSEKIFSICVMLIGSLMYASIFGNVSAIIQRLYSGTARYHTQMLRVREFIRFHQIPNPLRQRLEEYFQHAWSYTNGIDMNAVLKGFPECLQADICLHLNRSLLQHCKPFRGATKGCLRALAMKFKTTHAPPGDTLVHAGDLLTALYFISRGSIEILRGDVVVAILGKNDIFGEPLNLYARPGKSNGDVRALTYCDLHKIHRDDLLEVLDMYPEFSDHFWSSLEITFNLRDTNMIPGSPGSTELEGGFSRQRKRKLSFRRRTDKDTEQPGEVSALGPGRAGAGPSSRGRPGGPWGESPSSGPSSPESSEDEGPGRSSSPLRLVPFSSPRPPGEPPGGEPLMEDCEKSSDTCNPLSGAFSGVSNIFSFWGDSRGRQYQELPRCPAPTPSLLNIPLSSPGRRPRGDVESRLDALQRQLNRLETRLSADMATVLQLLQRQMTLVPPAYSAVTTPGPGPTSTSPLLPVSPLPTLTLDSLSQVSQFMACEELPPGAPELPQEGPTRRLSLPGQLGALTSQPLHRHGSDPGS

The assay addresses Voltage-gated inwardly rectifying potassium channel KCNH2 (Homo sapiens) (UniProt Q12809). As to the kind of experiment: KCNH2 potassium channel function modulators, cell-based (AID 376).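 Note: 0% = buffer alone and 100% = reference blocker.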 Conditions: hERG-expressing cells, channel activity single-concentration screen; concentration not given here. (In general: The hERG channel carries a current that helps repolarise heart muscle cells.)
`COc1ccc(Cc2ccccc2C(=O)O)c2ccccc12`: the hERG blockade was -3.19% (inactive).

Regarding `O=C1C=C(N2CCN(c3ccccn3)CC2)C(=O)c2c(O)ccc(O)c21`, the hERG blockade was 23.2% (active).

Consider `CC1=NC(C)(COC(=O)C2(C)NC(C)(CO)CO2)COC1=O` (centres undefined), for which the hERG blockade is -5.89% (inactive).

For `CC(C)(CCC(C)(C)c1ccccc1)c1ccccc1`, the hERG blockade was 1.92% (inactive).

Turning to `CN(C)CCCc1c2ccccc2nc2ccc(Cl)cc12`, the hERG blockade was 35.2% (active).

With `NC(=O)CS(=O)CC(N)C(=O)O` (centres undefined), the hERG blockade is 5.23% (inactive).

Regarding `CCCCN1CSC(=S)N(Cc2ccccc2)C1`, the hERG blockade is 13.4% (inactive).

With `O=P(O)(O)OC1OC(CO)C(O)C(O)C1O` (centres undefined), the hERG blockade is -24.6% (active).

For `O=C(O)C(C1NCCS1)N1Cc2ccccc2C1` (centres undefined), the hERG blockade was -7.98% (inactive).

As for `CCC(Nc1ncnc2nc[nH]c12)C(=O)O` (centres undefined), the hERG blockade was -0.207% (inactive).

For the molecule `CC(=O)n1c(COS(C)(=O)=O)nc2ccccc21`, the hERG blockade is 4.86% (inactive).

Turning to `CC1=NN(c2ccc(S(=O)(=O)O)cc2)C(=O)C1=Cc1ccc(Cl)cc1`, the hERG blockade is 41% (active).

As to `O=C(O)C(Cc1ccccc1)N1C(=O)c2ccccc2C1=O` (centres undefined), the hERG blockade was 13.1% (inactive).

For the molecule `O=[N+]([O-])c1ccc2c(c1)S(=O)c1ccccc1-2` (centres undefined), the hERG blockade was 13.4% (inactive).

On to `Cc1ccc(NC(=O)c2ccccc2C(=O)O)cc1C`, for which the hERG blockade was 0.447% (inactive).

As to `CC1(C)N=C(N)N=C(N)N1c1cccc(OCc2cccc(N)c2)c1`, the hERG blockade is 4.96% (inactive).

Consider `Cn1cnc([N+](=O)[O-])c1SCC(=O)O`, for which the hERG blockade was 2.91% (inactive).

Turning to `CC(=O)NC(Cc1c[nH]c2ccccc12)C(=O)O` (centres undefined), the hERG blockade is 2.72% (inactive).

For the molecule `OC(COc1ccc(Cl)cc1Cl)CN1CCCC1` (centres undefined), the hERG blockade was 17.2% (inactive).

Regarding `CC(Br)C(=O)c1ccc2cc(Br)c3ccccc3c2c1` (centres undefined), the hERG blockade was 8.72% (inactive).

Turning to `CN1CCN(CN2C(=O)C3C4C=CC(C3C2=O)C2C3C(=O)N(CN5CCN(C)CC5)C(=O)C3C42)CC1` (centres undefined), the hERG blockade is 2.12% (inactive).

In the case of `O=C(O)C(=Cc1ccnc2ccccc12)C(=O)O`, the hERG blockade is 3.04% (inactive).

For the molecule `O=C(O)c1ccc(SSc2ccc(C(=O)O)cn2)nc1`, the hERG blockade is -6.71% (inactive).

Regarding `O=C(O)C12CC3(C(=O)O)CC(C(=O)O)(CC(C(=O)O)(C1)C3=O)C2=O`, the hERG blockade was -1.77% (inactive).

Consider `CC1(C)N=C(N)N=C(N)N1CCCCc1ccccc1`, for which the hERG blockade is -14.1% (inactive).

On to `O=S1(=O)CCN(c2ccccc2CC(c2c[nH]c3ccccc23)c2c[nH]c3ccccc23)CC1`, for which the hERG blockade is 32.2% (active).

With `CCN(CC)CCN1C(=O)c2cccc3cc(N)cc(c23)C1=O`, the hERG blockade is -2.82% (inactive).

As for `CS(=O)(=O)Nc1ccc(Nc2c3ccccc3nc3ccccc23)cc1`, the hERG blockade was 30.8% (active).

For `NCCSCc1ccccc1Cl`, the hERG blockade is 6.42% (inactive).

On to `O=c1[nH]c(=S)[nH]c(-c2ccccc2)c1Cc1c(O)ccc2ccccc12`, for which the hERG blockade is -0.358% (inactive).

Regarding `COc1ccc(C(Nc2ccccn2)c2cc(C(C)(C)C)cc(C(C)(C)C)c2O)cc1` (centres undefined), the hERG blockade is 9.88% (inactive).

As to `CC12CCC(=O)C=C1CCC1C2CCC2(C)C(C(=O)COS(=O)(=O)c3ccc(Br)cc3)CCC12` (centres undefined), the hERG blockade is 17% (inactive).

On to `CCOC(=O)Cn1c(C(F)(F)F)nc2nc(Cl)c(Cl)nc21`, for which the hERG blockade is 13.4% (inactive).

`COc1ccc2c3c([nH]c2c1)C1CC2C(CC(O)C(OC)C2C(=O)O)CN1CC3` (centres undefined): the hERG blockade was 5.28% (inactive).

Turning to `N=C(N)SCc1ccc(Cl)cc1Cl` (tested in a mixture with another compound), the hERG blockade was 30.7% (active).

In the case of `CS(=O)(=O)c1ccc(C=NNC(N)=S)cc1`, the hERG blockade was -0.277% (inactive).

As for `N#Cc1c(NC(=O)C(F)(F)F)sc2c3c(=O)c4ccccc4c(=O)c=3oc3ccccc3c12`, the hERG blockade was 59% (active).

As to `O=C(O)c1c(Br)c(Br)c(Br)c(Br)c1C1c2ccc(O)cc2Oc2cc(O)ccc21`, the hERG blockade was 2.46% (inactive).

Turning to `CSc1ccc(NC(=O)C2CCCCC2C(=O)O)cc1` (centres undefined), the hERG blockade was 10.7% (inactive).

As for `CSC(=[SH+])[N-]N=C(c1ccccn1)c1ccccn1.[Cu][Br]`, the hERG blockade was 3.34% (inactive).

Take `NC(C(=O)O)C(O)c1cnc[nH]1` (centres undefined): the hERG blockade is 2.25% (inactive).

In the case of `O=C(C[n+]1ccc2ccccc2c1)c1ccc2ccc3ccccc3c2c1`, the hERG blockade is 37.2% (active).

In the case of `NN(CC(=O)O)CC(=O)O`, the hERG blockade was 0.375% (inactive).

With `CC1(c2ccccc2)OC2CC3C4CCC5=CC(=O)C=CC5(C)C4(F)C(O)CC3(C)C2(C(=O)CO)O1` (centres undefined), the hERG blockade was 6.41% (inactive).

As for `Clc1ccc2c(NCCNC3CCCCC3)ccnc2c1`, the hERG blockade was 63.2% (active).

For the molecule `O=C(Nc1cccc2ccccc12)c1ccccc1`, the hERG blockade was -30.7% (active).

Turning to `CC(C)CC(N)C(=O)O` (centres undefined), the hERG blockade is 6.02% (inactive).

On to `O=C(O)c1ccc(OCc2ccccc2)c(Cl)c1`, for which the hERG blockade was 4.92% (inactive).

In the case of `Nc1ccc(-c2ccc(Nc3cc(S(=O)(=O)O)c(N)c4c3C(=O)c3ccccc3C4=O)cc2)c(S(=O)(=O)O)c1`, the hERG blockade was 14.3% (inactive).

With `c1c[nH]c(CN2CCOCC2)n1`, the hERG blockade is 2.23% (inactive).

On to `CN(C)CCC(=O)C1(O)CCC2C3CC=C4CC(O)CCC4(C)C3CCC21C` (centres undefined), for which the hERG blockade was 2.46% (inactive).

In the case of `Oc1ccccc1C(Sc1nc2ccccc2s1)Sc1nc2ccccc2s1`, the hERG blockade was -6.16% (inactive).

Take `O=C1c2ccccc2-c2cc([N+](=O)[O-])c([N+](=O)[O-])cc21`: the hERG blockade was 77.8% (active).

Regarding `CC(C)C1OC(=O)C=CC=CC=CC=CC=CCC(O)C(C)C(O)CC(O)CC(O)CC(O)CC(O)CC(O)CC(O)C=CC1C` (centres undefined), the hERG blockade is 5.61% (inactive).

On to `O=C(O)c1cc(=O)[nH]c(SCc2ccccc2)n1`, for which the hERG blockade is 0.275% (inactive).

In the case of `COc1ccc2ccccc2c1C=CC(=O)c1ccccc1`, the hERG blockade is -1.69% (inactive).

For `O=CN1CCN(CC(O)CN2CCCCC2)CC1` (centres undefined), the hERG blockade was -4.54% (inactive).

Take `NC1(C(=O)O)CCCC1C(=O)O` (centres undefined): the hERG blockade was -13.4% (inactive).

Turning to `CC(=NO)c1cccc[n+]1Cc1ccccc1`, the hERG blockade is -12.2% (inactive).

Regarding `CCc1ccc2c(c1)N(CC(C)CN(C)C)c1ccccc1S2` (centres undefined), the hERG blockade is 25.4% (active).

Regarding `BrC(c1cccc2ccccc12)c1cccc2ccccc12`, the hERG blockade is -6.84% (inactive).

`CCC(CN(C)C)C(=O)c1ccco1` (centres undefined): the hERG blockade is 5.17% (inactive).

For the molecule `Cc1cc(N2CCOCC2)nc2ccc(Cc3ccc4nc(N5CCOCC5)cc(C)c4c3)cc12`, the hERG blockade is 42.1% (active).

Turning to `Oc1ccccc1CNCc1ccccc1O`, the hERG blockade is 23.5% (active).

For `CC(C)COC(c1ccc2c(c1)OCO2)C(C)Br` (centres undefined), the hERG blockade is 0.642% (inactive).

As for `c1cncc(CNCc2cccnc2)c1`, the hERG blockade is 5.77% (inactive).

Turning to `CC1(CCC(=O)OC2CCCCC2)OCCO1`, the hERG blockade is -7.92% (inactive).

As to `O=C(O)C1C(C(=O)Nc2ccc3c(c2)Cc2ccccc2-3)C2(Cl)C(Cl)=C(Cl)C1(Cl)C2(Cl)Cl` (centres undefined), the hERG blockade is 10.6% (inactive).

As to `CC1CCC2(C(=O)O)CCC3(C)C(=CCC4C5(C)CC(O)C(O)C(C)(CO)C5C(O)CC43C)C2C1C` (centres undefined), the hERG blockade was 17.2% (inactive).

In the case of `c1ccc2c(c1)C(=Nc1ccc(N=C3c4ccccc4-c4ccccc43)cc1)c1ccccc1-2`, the hERG blockade was 6.51% (inactive).

With `O=C(O)C1C2CCC(O2)C1C(=O)NCc1cccnc1` (centres undefined), the hERG blockade is -25.3% (active).

Take `CC1OC(O)C(O)C(O)C1O` (centres undefined): the hERG blockade was 8.47% (inactive).

Take `S=C(CSc1ccccc1)Nc1cccc2ccccc12`: the hERG blockade is -7.05% (inactive).

With `O=C(O)C1C2C=CC(O2)C1C(=O)Nc1ncccn1` (centres undefined), the hERG blockade is -6.76% (inactive).

With `Cn1c(=O)c2c(nc(C(=N)SCC(=O)O)n2C)n(C)c1=O`, the hERG blockade was 13.2% (inactive).

Consider `CC(=NNc1nc(C)cc(=O)[nH]1)C(=O)O`, for which the hERG blockade was -18.5% (inactive).

In the case of `Cc1ccc(C2(C)CCC(=NN=C3CCC(C)(c4ccc(C)c(C)c4)c4cc(C)c(C)cc43)c3cc(C)c(C)cc32)cc1C` (centres undefined), the hERG blockade is 5.6% (inactive).

`Nc1nc(Cl)cc(NCCO)n1`: the hERG blockade was -8.52% (inactive).

Regarding `Cc1ncc(CN=Cc2ccc(Cl)cc2)c(N)n1`, the hERG blockade was 6.55% (inactive).

Turning to `Cc1c(Cl)c(S(N)(=O)=O)cc(S(N)(=O)=O)c1NC(=O)c1ccc(Cl)cc1`, the hERG blockade was 12.5% (inactive).

For the molecule `O=C(O)C=C(C(=O)O)C12CCN3CC4=CCOC5CC(=O)NC1C5C4CC32` (centres undefined), the hERG blockade was 20.4% (active).

Regarding `Nc1[nH]c(=O)nc2c1ncn2C1OC(CO)C(O)C1O` (centres undefined), the hERG blockade was -9.03% (inactive).

With `Oc1c(Cl)cc(CN(Cc2cc(Cl)c(O)c(Cl)c2)C2CCCCC2)cc1Cl`, the hERG blockade was 1.49% (inactive).

In the case of `Cc1n[nH]c2ccccc2c1=O`, the hERG blockade was -1.27% (inactive).

`c1ccc(CCN2CCN=C2Cc2ccccc2)cc1`: the hERG blockade is 11.4% (inactive).

Consider `COC(=O)CCC(C)C1CCC2C3CCC4CC(O)CCC4(C)C3CCC12C` (centres undefined), for which the hERG blockade was 3.2% (inactive).

In the case of `O=[N+]([O-])c1ccc(Cl)c(CNc2ncnc3c2ncn3C2CCCCO2)c1` (centres undefined), the hERG blockade was 7.11% (inactive).

`Clc1ccccc1NN(Cc1ccccn1)c1ccccc1Cl`: the hERG blockade was 7.97% (inactive).

`CN(CC(=O)O)Cc1oc(CO)cc(=O)c1O`: the hERG blockade was -29.8% (active).

As to `c1ccc2c(CSCc3cccc4ccccc34)cccc2c1`, the hERG blockade is 13.9% (inactive).

On to `CN1CCCC1c1cccnc1.O=C(O)c1ccccc1O.O=C([OH2+])c1ccccc1O.O=C([OH2+])c1ccccc1O.O=C([OH2+])c1ccccc1O.[Cu+2]` (centres undefined), for which the hERG blockade was 26% (active).

For `O=C(O)Cn1ccnc1[N+](=O)[O-]`, the hERG blockade is -10.9% (inactive).

Take `O=S(=O)(c1ccc(Br)cc1)N1CCN(S(=O)(=O)c2ccc(Br)cc2)CC1`: the hERG blockade is 11.5% (inactive).

Take `CC1(C)SC2C(NC(=O)C3(N)CCCCC3)C(=O)N2C1C(=O)O` (centres undefined): the hERG blockade is -8.47% (inactive).

As to `CCN(CC(=O)O)CC(=O)O`, the hERG blockade was 4.67% (inactive).

Regarding `C1CCN(CCC2CCCCN2)CC1` (centres undefined), the hERG blockade was -0.957% (inactive).

As to `CN1CCc2ccccc2C1Cc1ccccc1NC(=O)c1sc2ccccc2c1Cl` (centres undefined), the hERG blockade is 23.1% (active).

As to `CC(CCC(=O)O)C1CCC2C3C(O)CC4CC(O)CCC4(C)C3CC(O)C12C` (centres undefined), the hERG blockade was 5.61% (inactive).

Consider `O=C(SCc1cccc2ccccc12)c1ccc(Cl)cc1`, for which the hERG blockade is -11.8% (inactive).

On to `Cc1nc(N)nc2ccccc12`, for which the hERG blockade is 1.82% (inactive).

In the case of `COc1ccc2c(c1)[n+]([O-])c(C(C)=NNC(N)=S)c(C)[n+]2[O-]`, the hERG blockade was -7.37% (inactive).

On to `CN1CCN(CCCN)CC1`, for which the hERG blockade was -1.63% (inactive).

Take `NCCSCC(N)C(=O)O` (centres undefined): the hERG blockade was 1.01% (inactive).

With `O=C(O)c1cccc(S(=O)(=O)NCCO)c1`, the hERG blockade is -15.6% (inactive).
